test system: TDF; experiment: H1.0 immunofluorescence intensity relative to DMSO (% of DMSO); higher = stronger H1.0 induction, active = 120 or more; settings: concentration: 10 µM; 24 h
How it was run: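 H1.0 nuclear intensity or cell number is expressed as percent of the plate control, with the median of replicates taken. HCC1569 and TDF cells were treated with compounds at 10 µM for 24 h at 37 °C, in triplicate, then fixed and immunostained for H1.0 with DAPI as a nuclear stain. HCC1569 values were smoothed to correct for positional effects.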
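Note: TDF is a line of transformed human dermal fibroblasts of mesenchymal origin.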

Structure (SMILES) | H1.0 immunofluorescence intensity
CN1CCC2(CCN3CCc4c(oc5ccccc45)C3C2)N(C)C1=O.Cl (stereo not drawn) | 95 (inactive)
CN(c1nc2ccccc2s1)C1CCN(CC(O)COc2ccc(F)c(F)c2)CC1.Cl.Cl (stereo not drawn) | 99 (inactive)
CCN(CCCl)Cc1ccccc1Br.Cl [DSP-4 hydrochloride] | 92.8 (inactive)
CP(=O)([O-])C1=CC[NH2+]CC1 | 91.8 (inactive)
CC=C(C)C(=O)OC1CCC2(C)C3CCC4C5(O)CC(O)C6(O)C(CN7CC(C)CCC7C6(C)O)C5(O)CC42OC13O (stereo not drawn) [Cevadine] | 96.4 (inactive)
CC(=O)[C@H]1CC[C@H]2[C@@H]3CC[C@H]4C[C@](C)(O)CC[C@]4(C)[C@H]3CC[C@]12C [(3alpha,5alpha)-3-hydroxy-3-methylpregnan-20-one] | 101 (inactive)
CCCC[N+]1(C)C2CC(OC(=O)C(CO)c3ccccc3)CC1C1OC12 (stereo not drawn) [Scopolamine N-butyl] | 91.4 (inactive)
CC(N)C(=O)OC(C)(C)Cc1ccc(Cl)cc1.Cl (stereo not drawn) [Alaproclate hydrochloride] | 88.2 (inactive)
COc1cc2c(c(OC)c1OC)-c1ccc(SC)c(=O)cc1C(NC(C)=O)CC2 (stereo not drawn) [Thiocolchicine] | 187 (active)
C=CCN1CC(C)N(C(c2ccc(C(=O)N(CC)CC)cc2)c2cccc(OC)c2)CC1C (stereo not drawn) | 96.5 (inactive)
NC(=O)CI [Iodoacetamide] | 134 (active)
CC12C(=O)OC(=O)C1(C)C1CCC2O1 (stereo not drawn) [Cantharidin] | 210 (active)
C#CC1(O)CCC2C3CCC4=CC(=O)CCC4=C3C=CC21CC (stereo not drawn) [Gestrinone] | 91.2 (inactive)
O.O=P1(N(CCCl)CCCl)NCCCO1 (stereo not drawn) [Cyclophosphamide monohydrate] | 116 (inactive)
COc1ccc(C(=O)c2c(C)n(CCN3CCOCC3)c3cc(I)ccc23)cc1 | 108 (inactive)
CCN(CC)C(=O)NC1C=C2c3cccc4[nH]cc(c34)CC2N(C)C1.O=C(O)C=CC(=O)O (stereo not drawn) [R(+)-Lisuride hydrogen maleate] | 91.4 (inactive)
Cl.O=C1CC2OCC=C3CN4CCC56c7ccccc7N1C5C2C3CC46 (stereo not drawn) | 94.3 (inactive)
Cc1cc(O)c2c(=O)c3c(O)cc(O)c4c5c(O)cc(O)c6c(=O)c7c(O)cc(C)c8c1c2c(c34)c(c78)c65 [Hypericin] | 96.3 (inactive)
C[N+]1(C)C2CC(OC(=O)C(CO)c3ccccc3)CC1C1OC12.[Br-] (single isomer, unassigned; (-)) [(-)-Scopolamine methyl bromide] | 95.7 (inactive)

Structure (SMILES) | H1.0 immunofluorescence intensity
O=c1[nH]c2ccccc2n1C1CCN(CCCC(c2ccc(F)cc2)c2ccc(F)cc2)CC1 [Pimozide] | 107 (inactive)
CC12CCC3C(CCC4=C(O)C(=O)CCC43C)C1CCC2=O (stereo not drawn) [Formestane] | 98.3 (inactive)
CCS(=O)(=O)Nc1cccc(C(=C2CCCCC2)c2cnc[nH]2)c1 | 94.6 (inactive)
NC(Cn1cc(I)c(=O)[nH]c1=O)C(=O)O (stereo not drawn) [S-5-Iodowillardiine] | 91.2 (inactive)
C=CCN1CCC23c4c5ccc(O)c4OC2C(=O)CCC3(O)C1C5.Cl (stereo not drawn) [Naloxone hydrochloride] | 97.1 (inactive)
O=[N+]([O-])c1ncc[nH]1 [Azomycin] | 97.8 (inactive)
CCCCCC(C=CC=CCCCCCCCC(=O)O)OO (stereo not drawn) | 99.2 (inactive)
C=CCN1CCC23CCCCC2C1Cc1ccc(O)cc13.O=C(O)C(O)C(O)C(=O)O (stereo not drawn) [Levallorphan tartrate] | 90.1 (inactive)
CC1OC1P(=O)([O-])[O-].[Na+].[Na+] (stereo not drawn) [Phosphomycin disodium] | 101 (inactive)
CCOP(=O)(OCC)C(C)NC(=O)N(CCCl)N=O (stereo not drawn) | 102 (inactive)
CCC(C(N)=O)N1CCCC1=O (stereo not drawn) [Levetiracetam] | 95.2 (inactive)
CC1(CO)C(O)CCC2(C)C1CCC1CC3CC12CCC3(O)CO (stereo not drawn) [Aphidicolin] | 108 (inactive)
C=CC1CN2CCC1CC2C(O)c1ccnc2ccccc12 (single isomer, unassigned; (-)) [(-)-Cinchonidine] | 101 (inactive)
Cl.NCC(O)c1ccc(O)cc1 (racemic) | 93.6 (inactive)
COC1=CC2C3Cc4ccc(OC)c(O)c4C2(CCN3C)CC1=O (stereo not drawn) [Sinomenine] | 94.1 (inactive)
C[N+](C)(C)CCOC(=O)CBr.[Br-] [Bromoacetylcholine bromide] | 87.8 (inactive)
COc1ccc2c(c1O)-c1c(OC)c(OC)cc3c1C(C2)N(C)CC3.Cl (single isomer, unassigned; (+)) [(+)-Isocorydine hydrochloride] | 94.5 (inactive)
COc1cc2c(cc1OC)C(C)NCC2 (stereo not drawn) [Salsolodine] | 88.7 (inactive)
COc1ccc(C(=O)OC2CC3CCC(C2)N3C)cc1OC (stereo not drawn) [Convolvamine] | 97.8 (inactive)
